# Assay results: the supplement of paper PMC11732987, “Enantioselective OTUD7B fragment discovery through chemoproteomics screening and high-throughput optimisation” (Communications Chemistry, 2025)
# A number with no mark means an inactive call.
# Tests used:
# Assay in all cases: log2 ratio of Biotin-Ahx-Ub-VS probe labelling (fragment/DMSO); higher = less target engagement (more negative = stronger competition), active = hit call of the paper (q ≤ 0.05, log2 ratio ≤ -1)
# Settings in all cases: compound concentration: 200 uM; treatment time: 3 h
# OTUD6B = target: T1, OTUD6B (UniProt Q8N6M0)
# T1 sequence (whole entry): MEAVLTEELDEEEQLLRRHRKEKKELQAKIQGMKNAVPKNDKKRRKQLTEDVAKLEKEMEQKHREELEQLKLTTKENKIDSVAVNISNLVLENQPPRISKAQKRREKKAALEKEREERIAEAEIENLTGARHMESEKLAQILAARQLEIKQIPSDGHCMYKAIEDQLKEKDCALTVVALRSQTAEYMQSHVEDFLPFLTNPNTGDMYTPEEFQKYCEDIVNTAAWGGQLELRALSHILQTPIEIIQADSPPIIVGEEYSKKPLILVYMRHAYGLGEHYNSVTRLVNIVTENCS
# Method in brief: (§1)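 Each value is an average log2 ratio of fragment to vehicle, tested by unpaired t-test. The underlying Spectronaut label-free quantities were global-median-normalised, and only proteins with ≥2 unique peptides were included. Triplicate HEK293T lysate samples (495 µg) were exposed to fragment at 200 µM or vehicle for 3 h, then to Biotin-Ahx-Ub-VS at 0.5 µM final for 1 h, before NeutrAvidin enrichment of labelled DUBs, LysC and trypsin digestion, and diaPASEF LC-MS/MS.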
# OTUD7B = target: T2, OTUD7B (UniProt Q6GQQ9)
# T2 sequence (whole entry): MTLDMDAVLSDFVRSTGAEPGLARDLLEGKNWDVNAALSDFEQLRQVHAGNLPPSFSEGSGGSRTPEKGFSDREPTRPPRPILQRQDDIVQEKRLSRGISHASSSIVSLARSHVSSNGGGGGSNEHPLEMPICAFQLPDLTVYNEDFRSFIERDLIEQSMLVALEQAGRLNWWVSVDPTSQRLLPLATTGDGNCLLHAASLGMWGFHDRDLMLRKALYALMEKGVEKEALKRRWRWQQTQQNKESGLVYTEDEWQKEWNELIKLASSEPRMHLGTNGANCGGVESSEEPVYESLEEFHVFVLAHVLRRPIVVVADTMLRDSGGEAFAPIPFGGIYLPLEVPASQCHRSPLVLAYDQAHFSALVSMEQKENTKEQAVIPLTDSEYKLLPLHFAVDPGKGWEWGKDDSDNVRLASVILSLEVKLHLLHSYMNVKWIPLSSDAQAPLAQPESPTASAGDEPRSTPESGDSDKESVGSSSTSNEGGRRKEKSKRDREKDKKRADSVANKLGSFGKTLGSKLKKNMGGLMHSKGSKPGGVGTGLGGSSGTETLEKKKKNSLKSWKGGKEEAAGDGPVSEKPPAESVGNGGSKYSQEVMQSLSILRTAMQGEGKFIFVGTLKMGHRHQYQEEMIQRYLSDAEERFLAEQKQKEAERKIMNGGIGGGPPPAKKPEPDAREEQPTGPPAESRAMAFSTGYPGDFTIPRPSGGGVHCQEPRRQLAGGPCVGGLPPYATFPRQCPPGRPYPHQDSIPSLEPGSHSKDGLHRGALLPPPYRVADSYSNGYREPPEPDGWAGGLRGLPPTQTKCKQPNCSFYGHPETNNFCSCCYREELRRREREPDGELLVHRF
# Method in brief: as §1
# PRPF8 = PRPF8 (UniProt Q6P2Q9)
# Method in brief: as §1
# PSMD7 = target: T3, PSMD7 (UniProt P51665)
# T3 sequence (whole entry): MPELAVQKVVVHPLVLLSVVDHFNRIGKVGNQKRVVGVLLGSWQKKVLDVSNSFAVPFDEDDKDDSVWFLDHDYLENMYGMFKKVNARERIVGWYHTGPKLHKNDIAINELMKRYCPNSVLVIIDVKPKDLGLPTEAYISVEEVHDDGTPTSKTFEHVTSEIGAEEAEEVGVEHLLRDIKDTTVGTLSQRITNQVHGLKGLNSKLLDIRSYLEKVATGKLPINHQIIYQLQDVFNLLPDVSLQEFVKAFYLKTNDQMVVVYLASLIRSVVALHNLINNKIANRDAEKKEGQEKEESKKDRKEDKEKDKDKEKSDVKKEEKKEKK
# Method in brief: as §1
# UCHL1 = UCHL1 (UniProt P09936)
# Chain of UCHL1 (P09936 whole entry, looked up): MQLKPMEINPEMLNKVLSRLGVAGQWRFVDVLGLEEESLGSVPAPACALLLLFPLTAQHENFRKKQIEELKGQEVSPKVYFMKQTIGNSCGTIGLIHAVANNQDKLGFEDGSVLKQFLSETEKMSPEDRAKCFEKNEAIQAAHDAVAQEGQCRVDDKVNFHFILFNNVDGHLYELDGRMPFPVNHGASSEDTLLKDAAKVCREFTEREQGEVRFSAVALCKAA
# Method in brief: as §1
# UCHL3 = target: T4, UCHL3 (UniProt P15374)
# T4 sequence (whole entry): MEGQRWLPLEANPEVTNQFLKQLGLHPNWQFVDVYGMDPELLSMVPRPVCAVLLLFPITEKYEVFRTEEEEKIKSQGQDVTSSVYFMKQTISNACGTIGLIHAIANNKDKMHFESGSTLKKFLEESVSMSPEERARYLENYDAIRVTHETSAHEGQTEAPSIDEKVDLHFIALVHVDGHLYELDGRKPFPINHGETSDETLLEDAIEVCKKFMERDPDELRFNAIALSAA
# Method in brief: as §1
# UCHL5 = target: T5, UCHL5 (UniProt Q9Y5K5)
# T5 sequence (whole entry): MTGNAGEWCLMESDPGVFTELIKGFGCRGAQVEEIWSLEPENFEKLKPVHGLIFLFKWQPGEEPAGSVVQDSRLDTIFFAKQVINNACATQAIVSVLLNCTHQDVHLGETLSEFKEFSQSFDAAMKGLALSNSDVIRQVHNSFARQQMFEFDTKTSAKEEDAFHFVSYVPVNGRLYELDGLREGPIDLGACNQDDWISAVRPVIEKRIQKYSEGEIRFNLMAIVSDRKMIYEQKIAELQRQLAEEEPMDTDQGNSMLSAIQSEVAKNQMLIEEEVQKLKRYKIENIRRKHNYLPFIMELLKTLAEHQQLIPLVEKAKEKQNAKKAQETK
# Method in brief: as §1
# USP10 = USP10 (UniProt Q14694)
# Chain of USP10 (Q14694 whole entry): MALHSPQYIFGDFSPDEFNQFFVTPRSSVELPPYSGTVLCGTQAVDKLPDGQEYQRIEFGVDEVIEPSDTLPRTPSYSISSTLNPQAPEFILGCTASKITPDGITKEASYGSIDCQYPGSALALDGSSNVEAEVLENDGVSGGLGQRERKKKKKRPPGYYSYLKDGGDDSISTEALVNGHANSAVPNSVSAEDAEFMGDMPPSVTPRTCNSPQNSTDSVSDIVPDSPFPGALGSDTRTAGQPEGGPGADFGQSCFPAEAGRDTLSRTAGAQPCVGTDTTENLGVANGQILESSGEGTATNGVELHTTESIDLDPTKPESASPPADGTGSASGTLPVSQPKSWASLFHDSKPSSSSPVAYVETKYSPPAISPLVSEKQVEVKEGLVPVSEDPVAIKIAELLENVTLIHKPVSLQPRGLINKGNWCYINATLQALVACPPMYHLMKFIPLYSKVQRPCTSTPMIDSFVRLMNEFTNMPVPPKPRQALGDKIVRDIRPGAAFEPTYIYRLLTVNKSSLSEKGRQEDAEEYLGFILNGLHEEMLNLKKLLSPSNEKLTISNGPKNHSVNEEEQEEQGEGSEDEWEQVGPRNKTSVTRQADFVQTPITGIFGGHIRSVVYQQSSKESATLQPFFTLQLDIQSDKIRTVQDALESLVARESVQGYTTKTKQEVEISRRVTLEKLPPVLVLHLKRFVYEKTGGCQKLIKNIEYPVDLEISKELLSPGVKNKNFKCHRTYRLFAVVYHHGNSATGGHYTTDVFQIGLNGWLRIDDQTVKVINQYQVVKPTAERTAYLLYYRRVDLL
# Method in brief: as §1
# USP15 = target: T6, USP15 (UniProt Q9Y4E8)
# T6 sequence (whole entry): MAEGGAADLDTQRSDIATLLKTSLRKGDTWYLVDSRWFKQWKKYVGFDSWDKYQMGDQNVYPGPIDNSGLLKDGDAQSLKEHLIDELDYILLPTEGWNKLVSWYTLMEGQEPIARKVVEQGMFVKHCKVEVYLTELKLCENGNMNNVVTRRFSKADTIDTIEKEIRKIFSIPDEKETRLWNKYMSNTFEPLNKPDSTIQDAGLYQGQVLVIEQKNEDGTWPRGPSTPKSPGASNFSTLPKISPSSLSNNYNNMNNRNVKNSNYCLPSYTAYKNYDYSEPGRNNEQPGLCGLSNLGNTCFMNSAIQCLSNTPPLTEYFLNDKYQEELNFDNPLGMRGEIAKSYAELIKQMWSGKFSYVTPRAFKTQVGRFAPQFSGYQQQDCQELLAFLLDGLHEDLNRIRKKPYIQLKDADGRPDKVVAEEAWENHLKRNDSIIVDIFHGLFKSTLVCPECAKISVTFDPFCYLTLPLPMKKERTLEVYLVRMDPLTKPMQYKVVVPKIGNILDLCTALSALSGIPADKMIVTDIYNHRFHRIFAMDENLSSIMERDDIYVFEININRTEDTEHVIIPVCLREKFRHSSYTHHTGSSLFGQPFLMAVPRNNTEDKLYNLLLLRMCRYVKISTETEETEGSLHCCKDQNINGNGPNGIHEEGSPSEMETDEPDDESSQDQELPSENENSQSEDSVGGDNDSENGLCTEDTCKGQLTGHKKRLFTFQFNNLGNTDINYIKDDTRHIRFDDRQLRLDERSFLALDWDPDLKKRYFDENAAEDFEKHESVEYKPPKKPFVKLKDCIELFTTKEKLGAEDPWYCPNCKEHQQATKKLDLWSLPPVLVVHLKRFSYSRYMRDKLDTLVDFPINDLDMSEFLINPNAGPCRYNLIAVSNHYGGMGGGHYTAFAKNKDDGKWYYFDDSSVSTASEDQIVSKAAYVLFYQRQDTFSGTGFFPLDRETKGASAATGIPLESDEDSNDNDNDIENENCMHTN
# Method in brief: as §1
# USP16 = USP16 (UniProt Q9Y5T5)
# Chain of USP16 (Q9Y5T5 whole entry, looked up): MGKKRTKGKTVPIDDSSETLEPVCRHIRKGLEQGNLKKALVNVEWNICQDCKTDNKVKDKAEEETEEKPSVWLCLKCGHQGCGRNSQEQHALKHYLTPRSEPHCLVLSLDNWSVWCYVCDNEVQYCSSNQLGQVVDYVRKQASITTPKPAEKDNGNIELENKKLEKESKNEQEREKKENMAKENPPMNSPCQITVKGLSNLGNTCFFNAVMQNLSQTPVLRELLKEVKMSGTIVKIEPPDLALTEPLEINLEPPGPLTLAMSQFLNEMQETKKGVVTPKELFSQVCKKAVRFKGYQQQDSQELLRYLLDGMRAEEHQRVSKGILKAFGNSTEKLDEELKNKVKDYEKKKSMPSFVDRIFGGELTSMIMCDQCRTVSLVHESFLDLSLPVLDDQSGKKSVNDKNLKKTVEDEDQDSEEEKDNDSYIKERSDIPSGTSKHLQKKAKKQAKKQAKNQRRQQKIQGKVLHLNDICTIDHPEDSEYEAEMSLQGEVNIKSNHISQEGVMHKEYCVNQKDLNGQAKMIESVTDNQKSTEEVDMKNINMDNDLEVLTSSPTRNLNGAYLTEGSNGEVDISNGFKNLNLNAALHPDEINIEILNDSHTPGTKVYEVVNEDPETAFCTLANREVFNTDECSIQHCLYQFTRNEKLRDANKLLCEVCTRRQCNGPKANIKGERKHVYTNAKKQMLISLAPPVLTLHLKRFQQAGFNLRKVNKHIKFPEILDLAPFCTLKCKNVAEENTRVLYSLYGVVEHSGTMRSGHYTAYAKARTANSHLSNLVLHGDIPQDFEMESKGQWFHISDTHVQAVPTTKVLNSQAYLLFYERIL
# Method in brief: as §1
structure (smiles),measurement,setting,value
O=C(CCl)N1CCN(C(=O)Nc2ccccc2)CC1,log2 ratio of Biotin-Ahx-Ub-VS probe labelling,OTUD6B,0.0713
same,log2 ratio of Biotin-Ahx-Ub-VS probe labelling,OTUD7B,-0.112
same,log2 ratio of Biotin-Ahx-Ub-VS probe labelling,PRPF8,-0.00577
same,log2 ratio of Biotin-Ahx-Ub-VS probe labelling,PSMD7,0.0846
same,log2 ratio of Biotin-Ahx-Ub-VS probe labelling,UCHL1,-1.33 (active)
same,log2 ratio of Biotin-Ahx-Ub-VS probe labelling,UCHL3,-0.441
same,log2 ratio of Biotin-Ahx-Ub-VS probe labelling,UCHL5,0.033
same,log2 ratio of Biotin-Ahx-Ub-VS probe labelling,USP10,-0.135
same,log2 ratio of Biotin-Ahx-Ub-VS probe labelling,USP15,-0.101
same,log2 ratio of Biotin-Ahx-Ub-VS probe labelling,USP16,0.0643
